Source: PubChem BioAssay
Only some compounds are listed: those with a hit (about 19% of all), similar ones and a draw of the others.
HT1080NT lethal: qHTS for induction of synthetic lethality in tumor cells producing 2HG: qHTS for the HT-1080-NT fibrosarcoma cell line | HT-1080-NT fibrosarcoma viability, CellTiter-Glo ATP luminescence, 48 h | Potency, µM (series often up to 46.1 µM), for inactives: at the highest dose activity, negative = less viability, hits mostly cytotoxic | actives 1.6% (n = 360,000) | AID 686970, 2013;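 note: NT is the 2HG producing partner of a matched IDH1 knockdown line; potency is the fitted concentration of half-maximal effect; 0% = DMSO-treated cells and -100% = media-only wells without cells; nearly all actives have a fitted effect of over 55% in size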
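Read-out is CellTiter-Glo luminescence after 10 minutes at room temperature, following 48 hours' compound treatment of HT-1080-NT cells (750 cells/well, RPMI, 5% FBS, 37 degrees C).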
TDP1 cell noCPT: qHTS for Inhibitors of human tyrosyl-DNA phosphodiesterase 1 (TDP1): qHTS in cells in absence of CPT | DT40 Tdp1-/- hTDP1 cells, no CPT, ATP luminescence, 48 h | Potency, µM (titrated, usually from 46.2 µM), for the others: at the highest dose activity change, negative = growth inhibition, usual class: inhibitors | actives 15% (n = 420,000) | AID 686978, 2013; note: potency is the fitted concentration of half-maximal effect; nearly all actives have a fitted effect of over 55% in size
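Luminescent ATP content (CellTiter-Glo) served as the growth readout. Knockout chicken DT40 cells expressing human TDP1 were exposed to compounds without camptothecin for a minimum 48 hr at 37 °C.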
ELG1 repair inh: qHTS screen for small molecules that inhibit ELG1-dependent DNA repair in human embryonic kidney (HEK293T) cells expressing luciferase-tagged ELG1 | HEK293T ELG1-luciferase reporter, luminescence, 16 h; DNA damage induced by 5-fluorouridine | Potency, µM (top dose mostly 46.1 µM), inactives show at the highest dose activity change, negative = inhibition, most hits filed as inhibitors | actives 2.3% (n = 330,000); note: potency is the fitted concentration of half-maximal effect; nearly all actives have a fitted effect of over 55% in size
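5-Fluorouridine DNA damage + compound/DMSO, 2,000 cells/well, 16 h, 37 °C/5% CO2. ONE-Glo, 30 min RT, luminescence. Readout = decrease in reporter signal.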
HT1080 IDH1KD tx: qHTS for induction of synthetic lethality in tumor cells producing 2HG: qHTS for the HT-1080-IDH1KD cell line | actives 2% (n = 360,000) | Potency, µM (series often up to 46.1 µM), for the others: at the highest dose activity, negative = toxicity, actives largely listed as cytotoxic | HT-1080 IDH1 knockdown viability, ATP luminescence, 48 h | AID 686971, 2013;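 note: potency is the fitted concentration of half-maximal effect; 0% = DMSO wells and -100% = cell-free medium wells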
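Viability of IDH1-knockdown HT-1080 fibrosarcoma cells was assessed by CellTiter-Glo after 48 h at 37 °C with titrated compound; concentration-effect curves were classified by fit quality and response size.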
IL-1B inflam inh: qHTS for Inhibitors of Inflammasome Signaling: IL-1-beta AlphaLISA Primary Screen; activity change, % at 57.5 µM; actives 4.7% (n = 360,000); THP-1 LPS/ATP IL-1B secretion, AlphaLISA, 16 h; hits give low values; in the data active = activity change below about -50%; inconclusive = mostly about -30% to -49%
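THP-1 cells pretreated 1 hr with compounds (up to 57.5 uM final), then stimulated with LPS (250 ng/mL final) plus ATP (1.25 mM final); secreted IL-1B measured by AlphaLISA after 16 hr, decreased signal indicating inhibition.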
TDP1 cell CPT: qHTS for Inhibitors of human tyrosyl-DNA phosphodiesterase 1 (TDP1): qHTS in cells in presence of CPT. AID 686979, 2013. actives 12% (n = 420,000). chicken DT40 Tdp1-/-;hTDP1 cells + 20 nM CPT, ATP luminescence, 48 h. Potency, µM (titrated, usually from 46.2 µM), inactives show at the top dose activity change, negative = growth inhibition, actives largely listed as inhibitors; note: potency is the fitted concentration of half-maximal effect; nearly all actives have a fitted effect of over 55% in size
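Cell growth measured by CellTiter-Glo luminescence after a minimum 48 h, 37 C compound exposure with 20 nM CPT in Tdp1-knockout DT40 cells stably expressing hTDP1, seeded 400/well; qHTS titration format.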
Numbers without * were called inactive; i = inactive; ? = inconclusive; nt = not tested or not shown; [ ] = another dose, or the depositor's remark. Unless noted, calls come from the whole dose curve; as a rule, active = well fitted curve in the direction sought with a large enough effect; inconclusive = small, poorly fitted or top-dose-only effect, or another doubt; inactive = no such curve, though single readings can be large; an effect the other way counts as inactive or inconclusive. Unless noted, % is set by controls: 0 for no effect and ±100 for the full control effect.

SMILES	HT1080NT lethal	TDP1 cell noCPT	ELG1 repair inh	HT1080 IDH1KD tx	IL-1B inflam inh	TDP1 cell CPT
CCN(CC)CCN(C(=O)CCS(=O)(=O)c1ccccc1)c1nc2cc(C)cc(C)c2s1	?	?	8%	?	-102*	21µM*
CC(C)C[C@H](NC(=O)c1nc[nH]c1C(=O)NCC(=O)OC(C)(C)C)C(=O)OC(C)(C)C	-16%	?	?	-10%	-29	?
C=CCN(c1ccccc1)S(=O)(=O)c1cccc(C(=O)NC2CCC(O)CC2)c1 (centres undefined)	-4%	-23%	15%	-5%	6	-7%
Cc1ccc(Cn2cccc2C2=NC(C)(C)CO2)cc1	nt	0%	nt	nt	nt	2%
CN1CC[C@@]2(CCCN(C(=O)c3cccn3C)C2)C1	nt	1%	nt	nt	nt	-17%
CC1(C(=O)NC2CCCCC2)CCC(=O)N1C1CCN(Cc2ccccc2)CC1 (centres undefined)	25%	17%	nt	10%	-5	6%
CCc1c(N)nc(N)nc1Nc1ccc(C)c(C)c1	-15%	15µM*	nt	-23%	-8	?
COc1cccc2c1cc1c(=O)n(CC(=O)N3CCN(c4cccc(C)c4)C(C)C3)nc(C)n12 (centres undefined)	nt	4%	nt	nt	nt	-22%
Cc1nc2c(OCc3ccc(C(F)(F)F)cc3)cccn2c1N(C)Cc1cccs1	?	?	nt	26µM*	-84*	?
CCOc1ccc(-c2nc(C#N)c(N3CCCCCC3)o2)cc1	-13%	?	-29%	7%	-61*	21µM*
CC1CCN(c2c(NCc3ccc(C(=O)N4CCc5ccccc54)cc3)c(=O)c2=O)CC1	5.2µM*	5.8µM*	?	4.1µM*	110	5.2µM*
COc1ccc(-c2sc3ccc(N4CCOCC4)cc3c2C#CC2(O)CCCCC2)cc1	21µM*	?	-19%	?	105	?
CSc1ccccc1C(=O)NCCOc1cccc(C)c1	-2%	-10%	?	-6%	-91*	-24%
CCc1cccc(C)c1NC(=O)c1cc(S(=O)(=O)N2CCOCC2)cn1C	nt	8%	nt	nt	nt	-13%
COc1cccc(C2C(C#N)=C(N)N(N(C)C)C3=C2C(=O)CC(C)(C)C3)c1OC (centres undefined)	-2%	11%	-3%	10%	-9	-10%
O=C(NCc1cc(C(F)(F)F)cc(C(F)(F)F)c1)c1cc(-c2cc(F)ccc2OCC2CCCO2)n[nH]1 (centres undefined)	14%	5%	nt	8%	13	-15%
Cc1cccc(CC(=O)NCC2CCCCC2)c1	6%	-25%	30%	-1%	-4	?
CCn1cc(C(=O)N2CCN(c3ccc(OC)cc3)CC2)c(=O)c2cc(S(=O)(=O)N(C)C3CCCCC3)ccc21	nt	5%	nt	nt	nt	0%
O=C(Nc1nc2n(n1)C(c1ccc(Cl)cc1)CC(c1ccc(Cl)cc1)N2)c1ccco1 (centres undefined)	23µM*	?	?	23µM*	?	?
C=Cc1ccc(Cn2c(C)c(CNCc3cccc(Br)c3)c(C(=O)O)c2C)cc1	nt	-13%	nt	nt	nt	5%
O=C1c2ccccc2C(=O)N1CSc1nnc2c3ccccc3n(CCc3ccccc3)c2n1	23%	21µM*	-3%	22%	-22	?
O=c1c2cc3c(cc2n(Cc2ccccc2)c(=O)n1Cc1nc(-c2ccccc2)no1)OCO3	nt	-22%	nt	nt	nt	-25%
CCC/C=C/c1ccc(CN2C(CC(C)C)C(=O)N(Cc3cn(CC4CCCCC4)nn3)CCS2(=O)=O)cc1 (centres undefined)	?	23µM*	nt	-19%	-3	?
N#CC(C#N)=C1NC2(CCCCC2)Cc2ccccc21	-1%	0%	?	-2%	5	-13%
O=C(Nc1cccc(S(=O)(=O)N2CCCCCC2)c1)c1cc(=O)c2ccccc2o1	-10%	13µM*	12µM*	-18%	-9	23µM*
SMILES	HT1080NT lethal	TDP1 cell noCPT	ELG1 repair inh	HT1080 IDH1KD tx	IL-1B inflam inh	TDP1 cell CPT
O=C(COC(=O)Cc1ccsc1)Nc1ccc(Cl)cc1F	3%	-7%	20%	12%	-8	-2%
COc1ccc(Br)c(C(=O)Nc2cc3c(cc2N2CCOCC2)n(C)c(=O)n3C)c1	nt	?	nt	nt	nt	23µM*
COc1cc2c(NC3CCN(C)CC3)nc(N3CCCN(C)CC3)nc2cc1OCCCC(C)C	nt	1.1µM*	nt	nt	nt	1.1µM*
C=CCn1c(SCC(=O)NCC2CCCO2)nc2c([nH]c3ccccc32)c1=O (centres undefined)	-10%	0%	4.1µM*	-11%	0	3%
Cn1c(=O)cc(SCC(=O)Nc2cccc(C#N)c2)c2ccc(Cl)cc21	nt	-22%	nt	nt	nt	-17%
C=CCn1c(SCC(=O)c2cc(C)n(Cc3cccs3)c2C)nnc1-c1ccncc1	3%	?	16µM*	1%	-7	?
CC(=O)Nc1cccc(NC(=O)Cc2csc(COc3cccc(C)c3)n2)c1	nt	21µM*	nt	nt	nt	15µM*
COc1cc(Cl)c(C)cc1NC(=O)NC1COc2ccccc2C1 (centres undefined)	nt	-23%	nt	nt	nt	-17%
O=C(CN1CCN(c2ccccc2O)CC1)Nc1cc([N+](=O)[O-])ccc1Cl	-4%	?	1%	-5%	27	?
Cn1c(=O)[nH]c(=O)c2c1nc(N1CCCCCC1)n2CCOc1ccccc1	9%	23µM*	17%	-1%	17	-26%
